Assay outcomes: PubChem, Broad Institute
Tgondii IFNg – T. gondii growth inhibition with IFN-gamma, primary screen, cell-based | Toxoplasma gondii growth in IFN-gamma-treated host cells; stronger effect = lower value | activity change, negative = inhibition, % (concentration not given with the values) | 3.8% of 69,000 active | AID 1259416, 2018; in the data active = activity change below about -70%, passing the limit was not always enough;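 note: host cells are HeLa cells infected with Toxoplasma gondii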
* hit, by the source's call; i = inactive; ! = not confirmed by another sample. Many of the other results were omitted from the sample, so hits are more common in it than they were.

SMILES	Tgondii IFNg
Cc1oc(-c2ccccc2)nc1Cn1ccn2nc(-c3ccc4c(c3)OCO4)cc2c1=O	-15
O=C1CN(CC(=O)N2CCCC(c3[nH]ncc3-c3ccc(F)cc3)C2)C(=O)N1 (configuration not stated)	3
Clc1ccc(SCc2csc(-c3ccc(Cl)cc3)n2)cc1	-5
O=C(CCC(=O)N1CC(=O)Nc2ccccc21)Nc1cccc(-n2cccn2)c1	1
CC(C)(C)c1csc(NC(=O)c2cc(C3CCN(C(=O)C4CCCC4)CC3)no2)n1	9
Cc1cc(C)cc(C(=O)NCCc2sc(-c3ccc(Cl)cc3)nc2C)c1	-49
O=C(c1ccc2cccnc2c1)N1CCOC(c2ccc(Cl)c(Cl)c2)C1 (configuration not stated)	-51
Cc1cc(C(=O)Nc2ccc3c(c2)C(=O)N(C)[C@@H]2CC[C@H](CC(=O)NCc4ccc(-c5ccccc5)cc4)O[C@@H]2CO3)no1	-87*
Cc1noc(C)c1C1CCCN1Cc1cccn1-c1nccs1 (configuration not stated)	8
CCC(=O)Nc1cccc(OCC(=O)NCC2COc3ccccc3O2)c1 (configuration not stated)	10
CO[C@H]1C(=O)[C@@]2(C)[C@H]([C@@H](OC(=O)c3ccccc3)[C@@]3(O)C[C@H](OC(=O)[C@H](O)[C@@H](NC(=O)OC(C)(C)C)c4ccccc4)C(C)=C1C3(C)C)[C@]1(OC(C)=O)CO[C@@H]1C[C@H]2OC	-79*
CC1=C(C(=O)NCCCN2CCCC2)C2(CCN(S(=O)(=O)c3cccs3)CC2)OC1=O	6
O=C(c1cnc2ccccc2c1)N1CCC2(CC(=O)N(c3cccc(F)c3)C2)C1 (configuration not stated)	-74*
CCNC(=O)c1sc2cc(C)ccc2c1Cl	79
O=C(c1ccc2nc[nH]c2c1)N1CCC(CCOc2ccccc2)(C(=O)O)CC1	4
COc1ccc(CN(C(=O)c2cc(C(C)C)c3nncn3n2)C2CCN(C)CC2)cc1	6
CCN(CC)c1ncnc2c1cnn2-c1ccccc1	i
S=C(Nc1ccccc1)Nc1ccccn1	61
CCN1CCN(CC(=O)N2CCCC(c3cc(=O)n4c(n3)CCCCC4)C2)CC1 (configuration not stated)	-1
CN(C)c1nc2c(c(=O)[nH]1)CCN(C(=O)NC13CC4CC(CC(C4)C1)C3)C2	-3
Cc1ccc(C)c(NC(=O)Cn2ncc3c(N4CCCCCC4)ncnc32)c1	63
O=C(NC(=O)c1ccccc1O)c1ccoc1	-84*
CCN(Cc1cccc(C)n1)Cc1nc(COC)no1	0
O=C(NCc1ccc(Cl)cc1)c1c(O)c2cccnc2n(-c2ccc(F)cc2)c1=O	-105*
COc1ccc(-c2nc(Nc3cccc(Cl)c3)c3ccccc3n2)cc1	-58
SMILES	Tgondii IFNg
CC(=O)NCC(=O)N1CCc2ncnc(-c3ccsc3)c2CC1	73
COc1cccc(CC(=O)N2CCc3nc(-c4ccc(F)cc4)nc(C)c3CC2)c1	-6
CCC(C)n1ncn(-c2ccc(N3CCN(c4ccc(OCC5COC(Cn6cncn6)(c6ccc(Cl)cc6Cl)O5)cc4)CC3)cc2)c1=O (configuration not stated)	-95*
O=C(CCC1CCCC1)N1CCc2c([nH]c3ccccc23)C1c1ccc(F)cc1 (configuration not stated)	-67
CCc1cccc(NC(=O)COc2nc(CC)nc3ccccc23)c1	-11
O=C(Nc1cccc(-n2cccn2)c1)C1CCCN1C/C=C/c1ccco1 (configuration not stated)	8
CNc1nc(C(=O)N[C@@H]2CC[C@@H](N)C2)cs1	4
COc1cccc(NC(=O)c2nc(Nc3ccccc3)c3ccccc3n2)c1	-76*
Cc1ccc2c(c1)C(=O)CC1(CCN(CC(=O)Nc3nc4c(s3)CCCC4)CC1)O2	-48
CCC(=O)Nc1cccc(C(=O)N2CCC[C@H]2CO)c1	5
Cc1ccc(-c2nc(C(=O)N3CCCC(C)C3)c3n2CCCCC3)cc1 (configuration not stated)	-96*
COc1ccc(-c2nnn(CC(=O)Nc3ccc(C)cc3)n2)cc1	-97*
CN(C)c1ncc(-c2cccc(C(N)=O)c2)c(C2CCNC2)n1 (configuration not stated)	-14
CCOC(=O)c1ccc(NC(=O)NCC(c2cccnc2)c2c[nH]c3ccccc23)cc1 (configuration not stated)	50
COC(=O)[C@@H]1C[C@@H](N(C)C)CN1S(=O)(=O)c1c(C)ccc2nsnc12	-42
CS(=O)(=O)N1CC(C(=O)NCc2nnc(-c3ccccc3)o2)Oc2ccccc21 (configuration not stated)	12
CCCc1nc(NCc2nnnn2-c2ccccc2)c2cnn(C)c2n1	-9
N#Cc1cnc(Sc2nnc(-c3ccc(Cl)cc3)n2Cc2ccccc2)nc1N	-42
O=C(c1cccc2c1OCCO2)N1CC[C@@H](c2ccc3c(c2)OCO3)[C@H](O)C1	5
Cc1ccc(SC(=O)c2cc(C)n(-c3c(Cl)cc(Cl)cc3Cl)n2)cc1	-100*
COCC1CN(CC2CC2)Cc2nccn2C1 (configuration not stated)	130
O=C(CNC(=O)OCc1ccccc1)NCCc1cccs1	28
CNC(=O)c1cc(Oc2ccc(NC(=O)Nc3ccc(Cl)c(C(F)(F)F)c3)cc2)ccn1	-80*
CC(C)Oc1ccc(CNC(=O)c2nc(Nc3ccccc3)c3ccccc3n2)cc1	-11
CCOc1cccc(C2c3[nH]c4ccccc4c3CCN2C(=O)C2CCC2)c1 (configuration not stated)	483
SMILES	Tgondii IFNg
Cc1sc(-c2nc(C(C)C)cs2)cc1S(=O)(=O)N1CCC(C)CC1	-89*
O=C(Nc1ccccc1CO)c1cccc(CN2CCC2c2ccccc2)c1 (configuration not stated)	-5
c1ccc(-c2nnc3n2C2(CCCCC2)Cc2ccccc2-3)cc1	-66
O=C(c1ccccn1)N1CCC2(CC1)CC(Nc1ncccn1)C2	-5
CNC(=O)c1nn(C)c2c1C(C)(C)Cc1cnc(Nc3ccc(N4CCN(C)CC4)cc3)nc1-2	-58
O=C(O)c1cccnc1Nc1cccc(C(F)(F)F)c1	-4
Cc1ccc(S(=O)(=O)N2CCC3(CCC(C(=O)NCC4CC4)O3)CC2)cc1 (configuration not stated)	-42
COc1ccc(CNc2nc(-c3nnc(-c4ccccc4)o3)nc3ccccc23)cc1	i
Cc1ccc(C2(O)CCN(c3ccc(CS(C)(=O)=O)cn3)CC2)nc1	9
O=C(c1ccn[nH]1)N1CCC(c2cc3nc(-c4cccs4)cc(C(F)(F)F)n3n2)C1 (configuration not stated)	-46
COc1ccc(C(=O)N2CCc3c([nH]c4ccccc34)C2c2ccc(C)cc2)cc1 (configuration not stated)	i
CO[C@@H]1CN(C)C(=O)c2cc(NC(=O)c3nc4ccccc4s3)ccc2OC[C@H](C)NC[C@H]1C	-92*
Cc1nc(-c2ccc(F)cc2)sc1-c1ccc(SCc2c(F)cccc2Cl)nn1	-33
